In PubChem BioAssay AID430 (Sanford-Burnham Center for Chemical Genomics, 2006):
Hit rate of the full screen: of about 63,000 compounds, about 1,100 (1.7%) were called active. The full list was thinned out, with actives kept by preference. Results with a measured potency or affinity are listed apart. Unmarked numbers belong to inactive results. No stated cut-off is given here; in the data, active means cytotoxicity above about 50%; inactive means the rest.

Test: cytotoxicity in HPDE-C7 cells, cell-based, fluorescence, HTS (AID 430);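 further: cells exposed to compound for 48 hours before viability readout; 0% = vehicle and 100% = reference cytotoxic drug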
Details: HPDE-C7 pancreatic duct cells viability, at 10 µM, active compounds read high
For `CCOC(=O)C1CCCN(CC(=O)Nc2c(C(=O)OC)[nH]c3ccc(C)cc23)C1` (configuration not stated), the cytotoxicity was -8.3%.
Work on `Cn1c(SCc2ccccc2)nnc1-c1ccncc1` yielded a cytotoxicity of -1.5%.
For `Cc1cccnc1NCC(O)COc1ccccc1` (configuration not stated), the cytotoxicity was -2.3%.
For `CC(=O)c1cccc(S(=O)(=O)N(CCCO)Cc2cc3ccc(C)cc3[nH]c2=O)c1`, the cytotoxicity was -3.7%.
`CCOc1ccc(N2C(=O)c3ccc(C(=O)OCc4c(C)noc4C)cc3C2=O)cc1` showed a cytotoxicity of -3.6%.
Compound `O=C(Nc1ccc(N2CCOCC2)c(Cl)c1)c1cccc(F)c1` has a cytotoxicity of 16.4%.
In the case of `O=C(Nc1cccc(C(F)(F)F)c1)C1CCCN(S(=O)(=O)c2cnc[nH]2)C1` (configuration not stated), the cytotoxicity is reported as -7.5%.
For `CCC(C(=O)c1ccc(O)cc1)c1ccccc1` (configuration not stated), the cytotoxicity was 9.4%.
`Cc1csc(NC(=O)C(Cc2ccccc2)n2cccc2)n1` (configuration not stated) showed a cytotoxicity of 14.2%.
In the case of `O=C(O)c1cc(S(=O)(=O)N2CCCCCC2)ccc1Cl`, the cytotoxicity is reported as -1.3%.
For `CCSC1=C(C#N)C2(CCCC2)C(C#N)=C(N)N1`, the cytotoxicity was -1.6%.
With `CCCn1c(CNc2ccc(Br)cc2)nc2ccccc21` the cytotoxicity was 50.8% (active).
For `O=C(CCN1CCc2ccccc2C1)Nc1cccc(F)c1`, the cytotoxicity was 3.9%.
With `COC(=O)c1nc2n(n1)C(c1ccc(OC)c(OC)c1OC)C1=C(CCCC1=O)N2` (configuration not stated) the cytotoxicity was 2.9%.
For `Cc1ccc(Cl)cc1N1CCN(C(=O)c2cn(C)c(=O)c3c2c2ccccc2n3C)CC1`, the cytotoxicity was 93.1% (active).
`COc1ccc(C2CC(=O)N3C(=C2C#N)SCC3(O)c2ccccc2)cc1` (configuration not stated) gave a cytotoxicity of 10.4%.
Compound `O=C(c1ccco1)c1nnn(Cc2ccccc2)c1-c1ccccc1` has a cytotoxicity of -7.7%.
With `N#Cc1c(NC(=O)CSc2nnc(-c3ccncc3)n2CC2CCCO2)sc2c1CCCC2` (configuration not stated) the cytotoxicity was 4.8%.
Work on `Cc1cc(Cl)ccc1OCCCC(N)=O` yielded a cytotoxicity of -4.7%.
`CCOc1ccc2[nH]c(=O)c(CN(Cc3ccccc3)C(=O)N3CCCC3)cc2c1` showed a cytotoxicity of -4.5%.
Work on `NC1=NC(=O)CC(C(=O)NCc2ccccc2)S1` (configuration not stated) yielded a cytotoxicity of -6.8%.
For `CCOc1ccc(Cn2nnc(C(=O)NCc3ccc(OC)cc3)c2N)cc1`, the cytotoxicity was -14.5%.
With `COc1ccc(-n2nnnc2S(=O)(=O)Cc2ccc(C(=O)O)cc2)cc1` the cytotoxicity was 4.8%.
Compound `Cc1c(C(=O)O)sc2ncn(C)c(=O)c12` has a cytotoxicity of -7.5%.
For `Cc1ccccc1-c1nn2c(-c3ccccc3)nnc2s1`, the cytotoxicity was -0.8%.
`CC(Oc1ccc(Cl)cc1Cl)C(=O)Nc1ccncc1` (configuration not stated) showed a cytotoxicity of -0.5%.
Work on `CCC(=O)OC1=C2C(=Nc3c(c(=O)n(C)c(=O)n3C)C2c2ccccc2)c2ccccc21` (configuration not stated) yielded a cytotoxicity of 0.2%.
With `CCOC(=O)N1CCN(C(=O)c2cc(-c3ccc(OCC)cc3)nc3ccccc23)CC1` the cytotoxicity was 57.6% (active).
For `CCSc1nnc(NC(=O)C(Cc2ccccc2)n2cccc2)s1` (configuration not stated), the cytotoxicity was -8.7%.
Work on `CCOc1ccc(CN(CCO)CCO)cc1C(=O)OC` yielded a cytotoxicity of -17%.
`CCOc1cccc(CN2CCN(c3cccc(C(F)(F)F)c3)CC2)c1O` showed a cytotoxicity of -3.2%.
Compound `CCS(=O)(=O)N1CCCC(C(=O)NCc2ccc3c(c2)OCO3)C1` (configuration not stated) has a cytotoxicity of -13.3%.
In the case of `COc1ccc(-n2c(Cc3cccn3C)nnc2SCC(=O)NCc2ccco2)cc1`, the cytotoxicity is reported as -5%.
`N#Cc1c(N2CCCC2)nc(N)c2c(N)nc(N3CCCC3)cc12` gave a cytotoxicity of 1.9%.
`N#Cc1c(NCCCO)nc(-c2ccccc2)c2c1CCCC2` gave a cytotoxicity of 38.6%.
With `N#C/C(C(=O)NCc1ccccc1)=C1\SC(CCO)C(=O)N1c1ccccc1` (configuration not stated) the cytotoxicity was 10.7%.
Work on `CCCSc1nc2c(cnn2-c2ccccc2)c(=O)[nH]1` yielded a cytotoxicity of -0.6%.
Compound `CCN(CC)C(C(=O)Nc1ccc2c(c1)OCO2)c1ccccc1` (configuration not stated) has a cytotoxicity of 5%.
`O=C1c2ccccc2C(=O)N1CCc1nc2ccccc2c(=O)n1CCCn1ccnc1` gave a cytotoxicity of -20.5%.
In the case of `CC1CCCCN1S(=O)(=O)c1ccc(C(=O)Nc2nnc(-c3ccccc3Cl)o2)cc1` (configuration not stated), the cytotoxicity is reported as 57.4% (active).
For `Cc1nnc(Nc2ccc(C(=O)NCCO)cc2)c2ccccc12`, the cytotoxicity was 8.6%.
`CC(=O)Nc1cc(C(F)(F)F)ccc1N1CCOCC1` showed a cytotoxicity of 14.9%.
`c1ccc(-n2nnnc2SCCCSc2nc3ccccc3s2)cc1` gave a cytotoxicity of 5.8%.
`COc1ccc(OC)c(NC(=O)CCN2CCN(Cc3ccccc3)CC2)c1` gave a cytotoxicity of 0.1%.
`COC(=O)c1ccc(NS(=O)(=O)c2ccc(OC)cc2)cc1` gave a cytotoxicity of 2%.
`O=c1[nH]c2ccccc2n1CCCOc1ccccc1` gave a cytotoxicity of 5%.
For `CCCCOC(=O)C1Cc2ccccc2C(=O)O1` (configuration not stated), the cytotoxicity was -4.8%.
In the case of `COC(=O)c1oc2ccc(Br)cc2c1-n1cccc1`, the cytotoxicity is reported as 1.1%.
Work on `O=C(Nc1nccs1)c1ccc(Br)o1` yielded a cytotoxicity of -3.3%.
For `Cc1c(NC(=O)Nc2ccc(Cl)c(Cl)c2)c(=O)n(-c2ccccc2)n1C`, the cytotoxicity was 65.8% (active).
Work on `CC(C)C(c1nnnn1Cc1ccc2c(c1)OCO2)N1CCN(c2ccccc2)CC1` (configuration not stated) yielded a cytotoxicity of -9.2%.
For `O=C(CCc1ccccc1)Nc1nnc(-c2cccs2)o1`, the cytotoxicity was -3%.
In the case of `Cc1nc(SCc2ccccc2)c(C(F)(F)F)c(=O)[nH]1`, the cytotoxicity is reported as 2.3%.
For `O=c1c2c3nc4ccccc4nc3n(/N=C/c3cccs3)c2ncn1-c1ccccc1`, the cytotoxicity was -19.9%.
In the case of `Cc1ccc(CS(=O)(=O)CCC(=O)NCCN2CCCCC2C)cc1` (configuration not stated), the cytotoxicity is reported as 7.5%.
With `OCCN(Cc1ccccc1)Cc1cccc(F)c1` the cytotoxicity was -3.2%.
In the case of `COc1ccc(CNc2oc(-c3ccccc3)nc2C#N)cc1`, the cytotoxicity is reported as 5.7%.
In the case of `COc1ccc(-c2cc3ccccc3n2CC(O)CN2CCN(CCO)CC2)cc1` (configuration not stated), the cytotoxicity is reported as 52.6% (active).
For `COc1ccccc1NC(=O)C1=C(C)NC(SCC(=O)c2ccc(C)cc2)=C(C#N)C1c1ccco1` (configuration not stated), the cytotoxicity was 36.6%.
For `COC(=O)c1ccc(Oc2cc(C)nc(-n3nc(C)cc3C)n2)cc1`, the cytotoxicity was 54.2% (active).
`CSCCC(NC(=O)c1cc(CC(C)C)oc1C)C(=O)O` (configuration not stated) showed a cytotoxicity of -17.8%.
Work on `Cc1cccc(N2CCN(c3nnnn3-c3ccccc3)CC2C)c1` (configuration not stated) yielded a cytotoxicity of 0.6%.
For `Cc1cccc(-n2ncc3c(NCc4ccco4)ncnc32)c1`, the cytotoxicity was 64.1% (active).
With `CCC(=O)Nc1cc(C(=O)NCC2CCCN2CC)c(OC)cc1N(C)C` (configuration not stated) the cytotoxicity was -2.6%.
`COc1cc(C2=NOC(C(=O)Nc3ccc(C)cc3)C2)cc(OC)c1OC` (configuration not stated) gave a cytotoxicity of -9.2%.
In the case of `NC(=O)c1nn(-c2ccccc2)nc1NC(=O)CN1CCCCC1`, the cytotoxicity is reported as -13.3%.
Work on `CCc1cc(=O)oc2cc(OC(C)C(=O)O)c(Cl)cc12` (configuration not stated) yielded a cytotoxicity of 1.5%.
With `Cc1noc(C(=O)N2CCN(c3ccc(F)cc3)CC2)c1Cl` the cytotoxicity was -11.2%.
For `CCOC(=O)c1sc2nc(NC(=O)C(C)(C)C)sc2c1C`, the cytotoxicity was 1.8%.
`COc1ccc(NC(=O)CSc2nnc(-c3ccccc3C)n2N)cc1OC` showed a cytotoxicity of -3.3%.
For `O=C(NCc1ccccn1)c1coc(=O)c(Br)c1`, the cytotoxicity was 52.2% (active).
For `Cc1ccc2c(c1)c1c(n2CC(O)Cn2c(C)nc3ccccc32)/C(=N\O)CCC1` (configuration not stated), the cytotoxicity was 113% (active).
In the case of `CC1(C)CC(=O)C2=C(C1)N(CCN1CCOCC1)C1=C(C(=O)CC(C)(C)C1)C2c1cccc(Cl)c1`, the cytotoxicity is reported as 3.8%.
In the case of `Cc1ccc(Nc2nc(CSc3nnnn3-c3ccccc3)cs2)cc1`, the cytotoxicity is reported as 32.1%.
`COc1ccccc1Oc1ccc(S(=O)(=O)N2CCOCC2)cc1S(=O)(=O)N1CCOCC1` gave a cytotoxicity of -10.8%.
`CCCCOC(=O)CSc1nc(N)c(C#N)c(-c2ccc(OCC)cc2)c1C#N` showed a cytotoxicity of 5.1%.
With `Cn1c(=O)c(-c2ccccc2)nn2c3ccccc3nc12` the cytotoxicity was -4.7%.
Work on `CCOc1ccccc1C1CC(=O)NC2=C1C(=O)CC(C)(C)C2` (configuration not stated) yielded a cytotoxicity of 9.7%.
For `CCc1cccc(NC(=O)C2CCCN(S(=O)(=O)c3c(C)[nH]c(=O)[nH]c3=O)C2)c1` (configuration not stated), the cytotoxicity was -1.3%.
For `Cc1c(C(=O)Nc2cccc(Cl)c2)oc2ccc(S(=O)(=O)N3CCC4(CC3)OCCO4)cc12`, the cytotoxicity was 55.3% (active).
Work on `O=C(CCN1CCN(CCC(=O)c2ccccc2)CC1)c1ccccc1` yielded a cytotoxicity of -22.9%.
Work on `O=C1c2[nH]nc(-c3ccccc3O)c2C(c2ccccc2)N1Cc1ccco1` (configuration not stated) yielded a cytotoxicity of 21.9%.
Work on `CS(=O)CCC(NS(=O)(=O)c1ccccc1)C(=O)O` (configuration not stated) yielded a cytotoxicity of -7.3%.
For `O=C1NC2(CCCCC2)N=C1c1ccccc1`, the cytotoxicity was -3%.
For `CC(=O)c1cc2c(cc1NC(=O)c1cnc(C)cn1)OCO2`, the cytotoxicity was 13.3%.
Work on `COCc1cc(CN2CCCC2)c(O)c2ncccc12` yielded a cytotoxicity of -11.9%.
`CC(=O)Nc1ccc(S(=O)(=O)N(CC(=O)O)Cc2ccccc2)cc1` gave a cytotoxicity of -8.5%.
Compound `COc1ccc(-c2nc(CN3CCC(C(=O)NC(C)C)CC3)c(C)o2)cc1OC` has a cytotoxicity of -10.9%.
With `COc1ccc(S(=O)(=O)N2CCN(S(=O)(=O)c3ccc4c(c3)OCCO4)CC2)cc1C` the cytotoxicity was -3.8%.
`COc1ccc(-c2nnc(NC(=O)c3ccc(S(=O)(=O)N4COCC4(C)C)cc3)o2)cc1` showed a cytotoxicity of 28.7%.
Work on `CCOc1ccc(-c2n[nH]c(C)c2Oc2ccccc2OC)c(O)c1` yielded a cytotoxicity of -2.5%.
`Cc1cc(C)c2nc(N3CCCN(C(=O)c4cnccn4)CC3)c(C#N)cc2c1` gave a cytotoxicity of -0.7%.
In the case of `COc1ccc2nc(NC(=O)Cc3ccc(OC)c(S(=O)(=O)N4CCOCC4)c3)sc2c1`, the cytotoxicity is reported as 13.1%.
In the case of `CCCCCOC(=O)c1[nH]c2c(c1C)C(=O)CC(c1ccco1)C2` (configuration not stated), the cytotoxicity is reported as 68.9% (active).
In the case of `COc1cc(C(=O)NCCc2ccc(S(N)(=O)=O)cc2)cc(OC)c1OC`, the cytotoxicity is reported as 3.4%.
Work on `Cc1ccc(NC(=O)CS(=O)CC(=O)Nc2cccc(C)c2C)cc1F` (configuration not stated) yielded a cytotoxicity of -15.9%.
`Cc1ccc(CCNC(=O)C2CCCN(c3nc4ccccc4o3)C2)cc1` (configuration not stated) gave a cytotoxicity of -18%.
With `Cc1ccccc1Cn1ccc(NC(=O)c2cnn3c(C(F)(F)F)cc(-c4ccco4)nc23)n1` the cytotoxicity was 37.2%.
In the case of `CCCS(=O)(=O)N1CCC(C(=O)NCCN2CCCC2)CC1`, the cytotoxicity is reported as 2.1%.
With `COc1ccc(C2C3=C(CC(c4ccco4)CC3=O)Nc3ccccc3N2C(C)=O)cc1` (configuration not stated) the cytotoxicity was -12.7%.
Compound `CC1CCCCN1C(=O)CSc1nnc(-c2ccco2)n1CC1CCCO1` (configuration not stated) has a cytotoxicity of 3.9%.
Compound `COc1cccc(-c2cc(C(F)(F)F)nc(N3CCCCC3)n2)c1` has a cytotoxicity of -12.8%.
